We go through seven compounds from PubChem BioAssay (NCATS).

The test system of assay [1] is HaCat. Put plainly: Cytotoxic Profiling of Annotated Libraries Using Quantitative High-Throughput Screening (AID 1296008). Also: nearly all actives have a fitted effect of over 60% in size. As to max response: % is scaled to controls: 0 for no effect and ±100 for the full control effect. The settings on record: Five cell lines viability, CellTiter-Glo ATP luminescence, 48-72 h; max response: active compounds read low. Put shortly: (§1)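 Cells exposed to compounds for 48 or 72 hr at 37 degrees Celsius. Viability read as ATP-coupled luminescence with CellTiter-Glo after 10 min at room temperature.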
(In general: ATP-based viability assays read luminescence as a measure of living cells.)

A further assay relates to KB-3-1. The description is as above. To be noted: Five cell lines viability, CellTiter-Glo ATP luminescence, 48-72 h; max response: active compounds read low. The essentials: as §1
The next assay has as its system NIH3T3. The description is as above. The settings on record: Five cell lines viability, CellTiter-Glo ATP luminescence, 48-72 h; max response: active compounds read low. Put shortly:
as §1

The next assay deals with MCC-13. Kind of assay: qHTS assay to identify novel small-molecules to repurpose for Merkel cell carcinoma treatment (AID 1296009). Also: nearly all actives have a fitted effect of over 60% in size. Also: potency is read from the fitted curve at half-maximal effect. The settings on record: MCC and control cell lines, CellTiter-Glo viability, 72 h; series mostly up to 46 µM. Put shortly: (§2)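 Cells were treated for 72 hr at 37 degree celsius with compounds in 8- or 11-point dose response. Viability was read by CellTiter-Glo luminescence, normalized to no-cell (cytotoxicity) and DMSO controls.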

For the next assay, the system named is MCC-26. The description is as above. To be noted: MCC and control cell lines, CellTiter-Glo viability, 72 h; series mostly up to 46 µM. The essentials:
as §2

Another assay deals with MKL-1. The assay is described as above. The settings on record: MCC and control cell lines, CellTiter-Glo viability, 72 h; series mostly up to 46 µM. The essentials:
as §2

A further assay deals with MKL-2. The assay is described as above. To be noted: MCC and control cell lines, CellTiter-Glo viability, 72 h; series mostly up to 46 µM. Put shortly:
as §2

The next assay relates to UISO. The assay is described as above. To be noted: MCC and control cell lines, CellTiter-Glo viability, 72 h; series mostly up to 46 µM. Put shortly: as §2
The next assay concerns WaGa. The description is as above. The settings on record: MCC and control cell lines, CellTiter-Glo viability, 72 h; series mostly up to 46 µM. Put shortly: as §2
A further assay relates to C33A. Put plainly: Primary qHTS to identify gynecologic anti-cancer compounds using libraries of approved drugs and bioactive compounds (AID 1345084). Also: % is scaled to controls: 0 for no effect and ±100 for the full control effect; nearly all actives have a fitted effect of over 55% in size. To be noted: Gynecologic cancer cell panel viability, ATPlite luminescence, 48 h; series mostly up to 57.5 µM. The essentials:
(§3)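 Cells, 1,000 per well, were allowed to settle for 16 h at 37 C before compound addition. Five concentrations were tested for 48 h, and viability was read by ATPlite luminescence after 15 min at room temperature.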

The next assay deals with CASKI. The assay is described as above. To be noted: Gynecologic cancer cell panel viability, ATPlite luminescence, 48 h; series mostly up to 57.5 µM. Put shortly: as §3
The next assay has as its system CRL-7250. Kind of assay: Cytotoxic Profiling of Annotated Libraries Using Quantitative High-Throughput Screening (AID 1296008). Also: nearly all actives have a fitted effect of over 60% in size. As to max response: % is scaled to controls: 0 for no effect and ±100 for the full control effect. The settings on record: Five cell lines viability, CellTiter-Glo ATP luminescence, 48-72 h; max response: active compounds read low. The essentials: as §1
A further assay deals with CAOV3. Kind of assay: Primary qHTS to identify gynecologic anti-cancer compounds using libraries of approved drugs and bioactive compounds (AID 1345084). Also: % is scaled to controls: 0 for no effect and ±100 for the full control effect; nearly all actives have a fitted effect of over 55% in size. To be noted: Gynecologic cancer cell panel viability, ATPlite luminescence, 48 h; series mostly up to 57.5 µM. The essentials: as §3
On the technique in general: In qHTS, concentration-response curves come from the screen itself.

The subject of the next assay is HEK293. Kind of assay: Cytotoxic Profiling of Annotated Libraries Using Quantitative High-Throughput Screening (AID 1296008). Also: nearly all actives have a fitted effect of over 60% in size. As to max response: % is scaled to controls: 0 for no effect and ±100 for the full control effect. To be noted: Five cell lines viability, CellTiter-Glo ATP luminescence, 48-72 h; max response: active compounds read low. Put shortly:
as §1

For assay [2], the system named is HACAT. Put plainly: qHTS assay to identify novel small-molecules to repurpose for Merkel cell carcinoma treatment (AID 1296009). Also: nearly all actives have a fitted effect of over 60% in size. Also: potency is read from the fitted curve at half-maximal effect. To be noted: MCC and control cell lines, CellTiter-Glo viability, 72 h; at 44.8 µM (top of the series) unless noted. The essentials: as §2
A further assay concerns HEK293T. The assay is described as above. The settings on record: MCC and control cell lines, CellTiter-Glo viability, 72 h; at 44.8 µM (top of the series) unless noted. Put shortly: as §2
Another assay deals with TAB113. Kind of assay: qHTS profiling for inhibitors of Plasmodium falciparum proliferation (AID 504749). Also: nearly all actives have a fitted effect of over 60% in size. Also: potency is read from the fitted curve at half-maximal effect. The settings on record: P. falciparum in erythrocytes, SYBR Green DNA, 72 h; series mostly up to 28.7 µM. Put shortly:
(§4)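 P. falciparum-infected erythrocytes (0.3% parasitemia, 2.5% hematocrit) incubated with compound 72 h at 37 C, 5% CO2. Parasite DNA detected by SYBR Green after lysis, overnight at room temperature; normalised to 0.29 uM artemisinin and DMSO.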

The next assay relates to TAB165. Described as above. To be noted: P. falciparum in erythrocytes, SYBR Green DNA, 72 h; series mostly up to 28.7 µM. Put shortly:
as §4

In the next assay the test system is W2. The description is as above. To be noted: P. falciparum in erythrocytes, SYBR Green DNA, 72 h; series mostly up to 28.7 µM. Put shortly: as §4

Several values for one entry are separate records, joined by “and”; a condition that tells them apart may be missing. Equal values may be shown once. Results filed as inconclusive are left out. Activity calls are given as the source filed them. Calls follow the shape of the dose curve; as a rule, active = well fitted curve in the direction sought with a large enough effect; inconclusive = small, poorly fitted or top-dose-only effect, or another doubt; inactive = no such curve, though single readings can be large; an effect the other way counts as inactive or inconclusive.

On to `C[C@@H]1C[C@H]2[C@@H]3C[C@H](F)C4=CC(=O)C(Cl)=C[C@]4(C)[C@@]3(F)[C@@H](O)C[C@]2(C)[C@@]1(O)C(=O)CO`, for which the figures for the max response in the assay on HaCat [1], with KB-3-1 and in the assay with NIH3T3 were 2.77% (inactive), 11.7% (inactive) and -7.22% (inactive), respectively. For the same compound, the Potency result in the assay with MCC-13, in the assay on MCC-26, with MKL-1, in the assay with MKL-2, with UISO and in the assay with WaGa was “inactive” each time. Further, the Potency result with C33A and in the assay on CASKI was “inactive” throughout.
For the compound `Cc1ccc(O)c2ncccc12`, the max response in the assay on CRL-7250 was -10.3% (inactive); in the assay with HaCat [1] it was 2.26% (inactive); in the assay on KB-3-1, -5.97% (inactive). Further, the Potency in the assay on MKL-1 is 15 µM (active); in the assay with MKL-2, 8.41 µM (active); in the assay with UISO, 11.9 µM (active). For the same compound, the Potency entry with C33A, in the assay on CAOV3 and in the assay with CASKI was “inactive” in each case.
With `COc1cc(/C=C/C(=O)O[C@H]2CC[C@]34C[C@]35CC[C@]3(C)[C@@H]([C@H](C)CCC=C(C)C)CC[C@@]3(C)[C@@H]5CC[C@H]4C2(C)C)ccc1O`, the max response in the assay with HEK293 is 2.65% (inactive); in the assay with KB-3-1, 0.76% (inactive) and -6.22% (inactive); in the assay with NIH3T3, 0.391% (inactive). Besides, the compound was called inactive in the assay on HaCat [1] and in the assay on HACAT [2]. Moreover, the Potency result in the assay on MCC-13, in the assay with MCC-26, in the assay on MKL-1, in the assay with MKL-2, in the assay on UISO and in the assay on WaGa was “inactive” each time. The Potency entry in the assay on C33A and in the assay with CASKI was “inactive” throughout.
`CC(=O)OCC(=O)[C@@]12N=C(C)O[C@@H]1C[C@H]1[C@@H]3CCC4=CC(=O)C=C[C@]4(C)[C@H]3[C@@H](O)C[C@@]12C`: the compound was classed as inactive in the assay with HEK293, in the assay on HaCat [1], in the assay with HACAT [2] and in the assay with HEK293T. Also, the max response with KB-3-1 is 7.15% (inactive); in the assay on NIH3T3, -1.08% (inactive). Moreover, the Potency entry with MCC-13, in the assay on MKL-1, with MKL-2, in the assay on UISO, with WaGa and in the assay with C33A was “inactive” each time. Moreover, the Potency entry with CASKI is “inactive”.
On to `NC(=O)C(=O)N/N=C/c1ccc([N+](=O)[O-])o1`, for which the Potency result in the assay on TAB113, in the assay on TAB165, in the assay on MCC-13, with MCC-26, in the assay on C33A and in the assay with CAOV3 was “inactive” each time. For the same compound, the Potency result in the assay on CASKI was “inactive”. For the same compound, the compound was classed as inactive in the assay with HaCat [1] and in the assay on HACAT [2]. The max response in the assay with KB-3-1 is 30.2% (inactive). For the same compound, the Potency in the assay on MKL-1 was 26.6 µM (active); in the assay on MKL-2, 7.5 µM (active); with UISO, 29.9 µM (active); in the assay with WaGa, 15 µM (active).
For the compound `Cc1cc(N)c2cc(NC(=O)Nc3ccc4nc(C)cc(N)c4c3)ccc2n1`, the Potency in the assay on TAB113 was 10 µM (active); in the assay with TAB165, 5.62 µM (active); in the assay with W2, 0.849 µM (active). Also, the values for the max response in the assay on HaCat [1], in the assay on KB-3-1 and in the assay with NIH3T3 were -0.42% (inactive), -4.37% (inactive) and -1.27% (inactive), respectively. The Potency entry in the assay with MCC-13, in the assay with MCC-26, in the assay with MKL-2, with UISO, with C33A and with CAOV3 was “inactive” in each case. In addition, the Potency result in the assay on CASKI is “inactive”.
Take `O=S1(=O)c2cccc3cccc(c23)N1CCCN1CCN(c2ccc(F)cc2)CC1`: the Potency result with TAB113, in the assay on TAB165, in the assay with W2, in the assay on MCC-13, in the assay on MCC-26 and in the assay on MKL-1 was “inactive” throughout. Further, the Potency result in the assay with UISO, in the assay with C33A, in the assay on CAOV3 and in the assay with CASKI was “inactive” throughout. The values for the max response in the assay with HaCat [1], in the assay with KB-3-1 and with NIH3T3 were -0.344% (inactive), -1.2% (inactive) and -13.9% (inactive), respectively.
